PubChem BioAssay
“And” between values parts separate entries of the source, which are not always exact repeats. Equal values may be shown once. Records with an inconclusive call do not appear. The source made the active and inactive calls. Cut-off read from the data, not from the text of the source, unless noted: active = inhibition above about 80%; inactive = the rest.

What was measured:
[1] = growth inhibition, single agents and combos, LFS_MB_2R, cell-based, cisplatin combos, synergistic combos for chromothripsis tumors (AID 1671457); settings: LFS_MB_2R medulloblastoma cells, stronger effect = higher value;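 note: cells exposed to compound for four days before readout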
[2] = UWB1.289_BRCA1 ovarian cancer growth, cell-based, BGB or cisplatin combinations (AID 1671459); settings: UWB1.289 BRCA1 ovarian carcinoma, drug combinations, stronger effect = higher value
[3] = drug combination toxicity in non-malignant astrocytes – cell-based, BGB or cisplatin IC20 combos, cytotoxicity control for chromothriptic childhood tumor combination screen (AID 1671460); settings: Human astrocytes, viability inhibition, drug combinations, at 0.5 µM, stronger effect = higher value;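 note: cells exposed to compounds for 96 hours before viability readout; 0% = vehicle and 100% = killing control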
[4] = compounds altering circadian rhythm period length – cell-based, LOPAC library, luminescence reporter (AID 2774; call rule not given here;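 note: values are relative to mean of DMSO wells on each plate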); settings: circadian reporter cells, at 7 µM, actives lie on both sides
[5] = test system: Hepatitis C virus NS3 helicase; test: blockers of NS3h binding to ssDNA – biochemical, fluorescence polarization, LOPAC1280 library, primary screen (AID 687035; in the data active = inhibition above about 37%); settings: Purified HCV NS3 helicase, Cy5-dT15 ssDNA binding fluorescence polarization; stronger effect = higher value; concentration not given here
[6] = compounds altering Cy5-DNA-NS3h complex signal – biochemical, LOPAC1280, artefact control for HCV NS3 helicase inhibitor project (AID 687037; call rule not given here); settings: Cy5-DNA-NS3h complex fluorescence interference counterscreen
[7] = blockers of cellular phospholipid synthesis – cell-based, LOPAC library, screen 4, primary screen (AID 1347384; call rule not given here); settings: animal cells, phospholipid biosynthesis inhibition screen; at 10 µM
[8] = galactose survival enhancers in mitochondrial complex I cybrids – cell-based, galactose medium, ATP luminescence, primary screen (AID 1645843;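 active = z-score of at least 1.8 in each of two replicates, scored against plate mean and spread of sample wells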;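 note: positive z means more ATP and so rescue of galactose-driven cybrid death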); settings: complex I mutant cybrid cells, 72 h, stronger effect = higher value
[9] = liver-stage malaria parasite load reduction – cell-based, known kinase inhibitor set, luminescence, hepatoma host viability (AID 624392; call rule not given here;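 note: infected cells incubated roughly two days before readout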); settings: Plasmodium liver stage in hepatoma cells, luciferase luminescence, concentration not given here; liver cell % of control: measured here: host liver cell viability; parasite % of control: stronger effect = lower value
[10] = compounds altering HSF1 focus formation in cells – imaging, Selleck Cancer Library (AID 1347162; in the data active = plate-normalised HSF1 focus index below about 0.46); settings: human cells, HSF1 nuclear foci imaging, at 10 µM; SSMD: measured here: HSF1 foci SSMD mean; cell count: measured here: cell number; plate-normalised HSF1 focus index: stronger effect = lower value
[11] = compounds altering viability of human ES cells (AID 493140; call rule not given here;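 note: cells exposed to compounds for four days before counting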); settings: human embryonic stem cell survival screen; stronger effect = higher value
[12] = P. berghei load reduction in hepatocytes – cell-based, HepG2, luciferase luminescence, HepG2 viability, primary screen (AID 624349; in the data active = parasite load remaining mostly below about 12%, no sharp cut-off; inactive = mostly above about 10%;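 note: 100% = mean of DMSO negative control wells on the same plate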); settings: P. berghei liver stage in HepG2, luciferase luminescence, concentration not given here; parasite load remaining: stronger effect = lower value; viability: measured here: HepG2 viability without parasites
[13] = growth inhibition of DIPG cells – cell-based, MIPE4.0 library, CellTiter-Glo luminescence, qHTS (AID 1347066; cut-off not given, nearly all actives have AC50 up to about 30 µM;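 note: cells exposed to compound for 48 hours before readout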); settings: SU-DIPG-VI viability, CellTiter-Glo ATP luminescence
[14] = measured here: combination with cisplatin, at 0.5 µM
[15] = measured here: combination with cisplatin, at 5 µM
[16] = BGB combination, concentration series, at 5 µM
[17] = cisplatin combination, concentration series, at 5 µM
[18] = measured here: combo with BGB IC20
[19] = measured here: combo with cisplatin IC20

CC(=O)Nc1ccc(C(=O)Nc2ccccc2N)cc1
inhibition ([1]; at 0.5 µM): -12.7% (inactive)
inhibition [1, 14]: -6.43%
inhibition [1, 15]: 50.6%
inhibition [2, 16]: 68.5%
inhibition ([2]; at 0.5 µM): -2% (inactive)
inhibition [2, 17]: 75.2%
inhibition [3]: 17% (inactive)
inhibition [3, 18]: 9.55%
inhibition [3, 19]: 26.2%

NC1CCC(N[C@@H]2C[C@H]2c2ccccc2)CC1 (stereo partly specified)
inhibition ([1]; at 0.5 µM): -35.8% (inactive)
inhibition [1, 14]: -40%
inhibition [1, 15]: -27.2%
inhibition [2, 16]: -9.67%
inhibition ([2]; at 0.5 µM): 0.86% (inactive)
inhibition [2, 17]: 21.2%
inhibition [3]: 11.2% (inactive)
inhibition [3, 18]: 8.8%
inhibition [3, 19]: 10.6%

CCCc1c(OCCCOc2ccc(OCC(=O)O)cc2)ccc(C(C)=O)c1O
period change [4]: -0.235 h (inactive)
inhibition [5]: -1% (inactive)
fluorescence ratio (interference) [6]: 1 (inactive)
outcome [7]: inactive
z-score [8]: 1.51 (inactive)

CC(=O)[C@]1(N)Cc2c(O)c3c(c(O)c2[C@@H](O[C@H]2C[C@H](O)[C@H](O)CO2)C1)C(=O)c1ccccc1C3=O
inhibition ([1]; at 0.5 µM): -4.05% (inactive)
inhibition [1, 14]: -9.33%
inhibition [1, 15]: 67%
inhibition [2, 16]: 117%
inhibition ([2]; at 0.5 µM): 13% (inactive)
inhibition [2, 17]: 128%
inhibition [3]: 25.7% (inactive)
inhibition [3, 18]: 27.9%
inhibition [3, 19]: 27.1%

CCN1CCN(Cc2ccc(NC(=O)c3ccc(C)c(NC(=O)c4cncc(-c5cccs5)c4)c3)cc2C(F)(F)F)CC1
liver cell % of control [9]: 83.9%
parasite % of control [9]: 74.7% (inactive)

COc1cc(Nc2ncc(F)c(Nc3ccc4c(n3)NC(=O)C(C)(C)O4)n2)cc(OC)c1OC
SSMD [10]: 2.8
cell count [10]: 7530
plate-normalised HSF1 focus index [10]: 1.18 (inactive)

CN(NC(=O)CC(=O)NN(C)C(=S)c1ccccc1)C(=S)c1ccccc1
SSMD [10]: 2.56
cell count [10]: 6990
plate-normalised HSF1 focus index [10]: 1.13 (inactive)

COc1ccc(S(=O)(=O)N(CCO)c2ccccc2CN(C)C/C=C/c2ccc(Cl)cc2)cc1
survival [11]: 106 (inactive)
parasite load remaining [12]: 32.7% (inactive)
viability [12]: 64.7%

C=C1[C@H](CO)[C@@H](O)C[C@@H]1n1cnc2c(=O)[nH]c(N)nc21
inhibition ([1]; at 0.5 µM): -6.88% (inactive)
inhibition [1, 14]: -11.9%
inhibition [1, 15]: -13.1%
inhibition [2, 16]: -20.8%
inhibition ([2]; at 0.5 µM): -14% (inactive)
inhibition [2, 17]: -7.68%
inhibition [3]: -13.6% (inactive)
inhibition [3, 18]: -16.4%
inhibition [3, 19]: -16.1%

Cc1nnc(C(C)C)n1C1CC2CCC(C1)N2CC[C@H](NC(=O)C1CCC(F)(F)CC1)c1ccccc1 (stereo partly specified)
SSMD [10]: 0.747
cell count [10]: 6250
plate-normalised HSF1 focus index [10]: 1.04 (inactive)
outcome [7]: inactive

CN(C)C/C=C/C(=O)Nc1ccc(C(=O)Nc2cccc(Nc3ncc(Cl)c(-c4c[nH]c5ccccc45)n3)c2)cc1
inhibition ([1]; at 0.5 µM): 75.5% (inactive)
inhibition [1, 14]: 68.1%
inhibition [1, 15]: 91.1%
inhibition [2, 16]: 79.9%
inhibition ([2]; at 0.5 µM): 84.7% (active)
inhibition [2, 17]: 86.1%
inhibition [3]: 87.2% (active)
inhibition [3, 18]: 86.5%
inhibition [3, 19]: 83.8%

CN(CCOc1ccc(C[C@H](Nc2ccccc2C(=O)c2ccccc2)C(=O)O)cc1)c1ccccn1
period change [4]: 0.085 h (inactive)

COc1ccc(C(=O)C2CCN(CC(=O)N(Cc3nc4c(c(=O)[nH]3)COCC4)CC3CC3)CC2)cc1
inhibition ([1]; at 0.5 µM): -24% (inactive)
inhibition [1, 14]: -29.2%
inhibition [1, 15]: -37.9%
inhibition [2, 16]: 1.7%
inhibition ([2]; at 0.5 µM): -0.47% (inactive)
inhibition [2, 17]: 18.5%
inhibition [3]: 48.9% (inactive)
inhibition [3, 18]: 45.3%
inhibition [3, 19]: 49.7%

c1ccc2c(-c3cnn4cc(-c5ccc(N6CCNCC6)cc5)cnc34)ccnc2c1
SSMD [10]: -18.9
cell count [10]: 2900
plate-normalised HSF1 focus index [10]: 0.0271 (active)

O=C(NOCC(O)CO)c1ccc(F)c(F)c1Nc1ccc(I)cc1F (stereo unspecified)
liver cell % of control [9]: 81.2% and 75.1% and 63.7%
parasite % of control [9]: 153% (inactive) and 268% (inactive) and 132% (inactive)

C[C@@H](O)[C@@H]1NC(=O)[C@H](CCCCN)NC(=O)[C@@H](Cc2c[nH]c3ccccc23)NC(=O)[C@H](Cc2ccccc2)NC(=O)[C@@H](NC(=O)[C@H](N)Cc2ccccc2)CSSC[C@@H](C(=O)N[C@H](CO)[C@@H](C)O)NC1=O
parasite load remaining [12]: 22.8% (inactive)
viability [12]: 81.5%
z-score [8]: 0.6 (inactive)

COc1cc(/C=C(\C#N)C(=O)Nc2nnc(C(F)(F)F)s2)ccc1OCc1ccc(C(F)(F)F)cc1C(F)(F)F
inhibition [5]: -5% (inactive)
fluorescence ratio (interference) [6]: 1 (inactive)
outcome [7]: inactive
z-score [8]: 0.35 (inactive)

COc1ccc(CNC(=O)Nc2ncc([N+](=O)[O-])s2)cc1
parasite load remaining [12]: 31.3% (inactive)
viability [12]: 94.6%
SSMD [10]: 1.38
cell count [10]: 7050
plate-normalised HSF1 focus index [10]: 1.08 (inactive)

O=[N+]([O-])c1ccc(-c2nc(-c3ccc(F)cc3)c(-c3ccncc3)[nH]2)cc1
parasite load remaining [12]: 29.6% (inactive)
viability [12]: 67.5%
inhibition [5]: 1% (inactive)
fluorescence ratio (interference) [6]: 1 (inactive)
outcome [7]: inactive
z-score [8]: -0.155 (inactive)

CNC(=O)c1ccc2c(C(=Nc3cccc(CN(C)C)c3)c3ccccc3)c(O)[nH]c2c1
outcome [13]: inactive

C[N+](C)(C)CC(=O)O
outcome [7]: inactive

CC(C)(C(=O)NCC(F)(F)C(F)(F)F)C(=O)N[C@@H]1C(=O)Nc2ccccc2-c2ccccc21
outcome [13]: inactive
SSMD [10]: 3.83
cell count [10]: 7550
plate-normalised HSF1 focus index [10]: 1.24 (inactive)

CN1CCN(c2ncc(-c3cc(Cl)cc(Cl)c3Cl)c(N)n2)CC1
outcome [13]: inactive

NS(=O)(=O)OC[C@@H]1C[C@@H](n2ccc3c(N[C@H]4CCc5ccccc54)ncnc32)C[C@@H]1O
outcome [13]: inactive
